An excerpt weighted towards active compounds, which were near 3.1% of everything screened.
Rin1-Abl PPI inh – human Rin1-Abl interaction inhibition | P00519+Q13671 | TR-FRET Rin1/Abl binding, biochemical | inhibition, % at 7.35 µM | 360,000 tested, 0.4% active; in the data active = inhibition above about 5%, passing the limit was not always enough
eLon inh – inhibitors of E. coli Lon protease; inhibition, % at 7.94 µM; purified E. coli Lon protease, fluorescence polarization; AID 602123; 360,000 tested, 0.42% active; in the data active = inhibition above about 13%, passing the limit was not always enough
PAFAH2 FP inh – PAFAH2 (human) inhibition | Q99487 | recombinant PAFAH2, FP-rhodamine activity probe, fluorescence polarization | inhibition, % at 3.39 µM | 340,000 tested, 0.99% active | AID 492956;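 active = inhibition above the mean over all tested compounds plus 3 SD, cut at about 30% in these data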;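 also: inhibitors block probe labeling of enzyme so polarization drops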
PAFAH1B3 FP inh – inhibitors of human PAFAH1B3 | AID 492972 | recombinant PAFAH1B3, FP-rhodamine probe, fluorescence polarization | 340,000 tested, 0.28% active | inhibition, % at 3.39 µM;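 active = inhibition above the screen-wide average of all tested compounds plus 3 SD, cut at about 25% in these data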
Target sequence (Q15102 whole entry, looked up): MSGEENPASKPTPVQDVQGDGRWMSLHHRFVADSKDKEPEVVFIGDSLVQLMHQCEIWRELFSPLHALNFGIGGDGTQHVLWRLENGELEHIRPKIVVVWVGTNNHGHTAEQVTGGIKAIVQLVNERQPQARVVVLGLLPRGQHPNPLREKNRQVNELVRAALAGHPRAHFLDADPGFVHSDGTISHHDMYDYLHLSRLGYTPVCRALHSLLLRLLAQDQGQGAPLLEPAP
pPAFAH inh – inhibitors of human plasma PAF acetylhydrolase (pPAFAH); inhibition, % at 3.39 µM; Q13093; 330,000 tested, 1.5% active; recombinant pPAFAH, FP-rhodamine probe fluorescence polarization;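 active = inhibition above the mean inhibition across the screen plus 3 SD, cut at about 25% in these data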;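 also: inhibitors block binding of the rhodamine activity-based probe so polarization drops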
PAFAH1B2 FP inh – PAFAH1B2 (human) inhibition; P68402; recombinant PAFAH1B2, FP-rhodamine activity probe, fluorescence polarization; inhibition, % at 3.39 µM; 340,000 tested, 1.2% active; AID 492953;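 active = inhibition above the mean of all tested compounds plus 3 SD, cut at about 24% in these data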
Target sequence (P68402 whole entry, looked up): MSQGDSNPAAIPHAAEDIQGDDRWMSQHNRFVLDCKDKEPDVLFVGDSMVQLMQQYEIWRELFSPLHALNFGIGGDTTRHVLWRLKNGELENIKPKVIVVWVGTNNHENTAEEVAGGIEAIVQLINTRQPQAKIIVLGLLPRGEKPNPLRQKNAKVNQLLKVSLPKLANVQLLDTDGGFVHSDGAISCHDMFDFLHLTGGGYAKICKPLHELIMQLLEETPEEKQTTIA
Numbers stand for hits; – = inactive; · = no result shown.

SMILES	Rin1-Abl PPI inh	eLon inh	PAFAH2 FP inh	PAFAH1B3 FP inh	pPAFAH inh	PAFAH1B2 FP inh
O=C1N/C(=N/O)S/C1=C/c1cccc([N+](=O)[O-])c1	–	–	–	–	–	–
O=C1CCc2cc(S(=O)(=O)Nc3ccc(F)cc3)ccc2N1	–	–	–	–	29	–
CC1(C)c2ccccc2N(CC(N)=O)C12C=Cc1ccccc1O2 (stereo unspecified)	–	–	–	–	–	–
COc1ccc(CN(C)C(=O)c2ccc(Cl)c(S(=O)(=O)NCc3cccnc3)c2)cc1F	–	–	–	–	–	–
CCCS(=O)(=O)c1nc(S(=O)(=O)c2ccc(C)cc2)c(N2CCN(C)CC2)s1	–	–	–	–	–	–
N#C/C(=C/c1cn[nH]c1-c1ccc(Br)cc1)C(=O)O	–	–	–	–	–	30
O=C(OCC(=O)C12CC3CC(CC(C3)C1)C2)c1ccc(O)cc1O	–	–	33	–	–	26
O=C(Cc1ccc(Cl)cc1)OCc1nnc(-c2ccccc2)o1	–	–	–	–	–	–
Cc1cccc(S(=O)(=O)NC(=O)C2(C)CCN2C(=O)Cc2cc(F)ccc2F)c1 (stereo unspecified)	–	–	·	·	·	·
COC(=O)CNC(=O)Cc1c(C)n(C(=O)c2ccc(Cl)cc2)c2ccc(OC)cc12	–	–	–	–	–	–
Cc1ccccc1CS(=O)(=O)CCC(=O)N1CCN(c2ccc(N3CCOCC3)nn2)CC1	–	–	–	–	27	–
Nc1nc(C2CCCCC2)cs1	–	–	–	–	–	58
O=C(CCNS(=O)(=O)c1ccc(Cl)cc1)N1CCCCCC1	–	–	–	–	–	27
COc1ccc(C2c3sc(=O)[nH]c3SC3C4CCC(C4)C23)cc1OC (stereo unspecified)	–	–	–	–	–	–
Cc1ccc(S(=O)(=O)c2nc(-c3ccccc3F)oc2N2CC(C)OC(C)C2)cc1 (stereo unspecified)	–	–	–	–	–	–
O=C(O)c1ccc(NCc2ccc3c(c2)OCO3)cc1	–	–	–	–	–	25
Cc1nc2c(=O)[nH]c(=S)[nH]c2[nH]c1=O	–	–	45	27	·	–
O=C(c1cnn2c(C(F)F)cc(-c3ccccc3)nc12)N1CCCc2ccccc21	–	–	–	–	–	–
COc1ccc(NCC(O)COc2ccc(C(C)(C)C)cc2)cc1 (stereo unspecified)	–	–	–	–	–	27
COc1ccc(N(C(=O)c2ccco2)C(C(=O)NC2CCCC2)c2ccccc2)cc1 (stereo unspecified)	–	–	–	–	34	–
C=CCn1c(SCC(=O)/C(C#N)=C(\C)N)nnc1C1CCCCC1	–	–	–	–	–	–
CC(Sc1ccc(Cl)cc1)C(=O)NCc1ccc2c(c1)OCO2 (stereo unspecified)	–	–	–	–	–	24
CC(=O)c1cccc(NC(=O)C(C)OC(=O)CCN=C2NS(=O)(=O)c3ccccc32)c1 (stereo unspecified)	–	–	106	86	–	106
CCCc1ccc(C(O)c2ncc(-c3ccc(OC)cc3)[nH]2)cc1 (stereo unspecified)	–	–	·	·	·	·
COc1ccc(CN(C)CC(=O)Nc2c(C)cccc2C)c(OC)c1	–	–	–	–	–	–
SMILES	Rin1-Abl PPI inh	eLon inh	PAFAH2 FP inh	PAFAH1B3 FP inh	pPAFAH inh	PAFAH1B2 FP inh
O=C(NCC1CCCO1)C(=O)N/N=C/c1ccc(OCc2ccccc2Cl)cc1 (stereo unspecified)	–	–	–	–	30	–
O=C1NN(c2ccc(Cl)c(Cl)c2)C(=O)/C1=C/c1cccc(OC(=O)c2cccs2)c1	·	·	·	·	57	·
O=C(O)c1cccc2c1Cc1cc(Cl)ccc1-2	–	–	–	–	·	–
C[C@H](CO)N1C[C@H](C)[C@@H](CN(C)Cc2ccncc2)OCCCC[C@H](C)Oc2ccc(NC(=O)CCCN(C)C)cc2C1=O	–	–	·	·	·	·
O=C(COC(=O)COc1ccc(Cl)cc1)NCCCc1ccccc1	–	–	–	–	–	29
O=C(O)c1[nH]c2ccc(Cl)cc2c1CCN1C(=O)c2ccccc2C1=O	–	–	–	–	–	84
CC(=O)Nc1cncc(-c2ccccc2N(C)C)n1	–	–	·	·	·	·
CCc1ccccc1Nc1nc(N)nc(COC(=O)c2c(C)noc2C)n1	–	–	–	–	–	–
O=C1CCN(CCCc2ccccc2)CCN1[C@H](CO)Cc1ccccc1	–	–	–	–	–	–
O=C(Cc1cccs1)NNC(=S)NCc1ccc(Cl)cc1	–	–	–	–	–	55
CC(C)(C)OC(=O)N1CCC[C@H]1C(=O)OCC(=O)Nc1cc(S(C)(=O)=O)ccc1Cl	–	–	–	–	–	–
CCOC(=O)c1c(-c2ccc(-c3ccccc3)cc2)csc1NC(=O)C1C2CCC(O2)C1C(=O)O (stereo unspecified)	–	–	–	–	28	–
Cn1c(CNC(=O)c2ccco2)nnc1SCC(=O)c1ccc(F)cc1	–	–	–	–	–	–
CCCCn1cnc2sc(-c3ccccc3)cc2c1=O	–	–	–	–	–	–
Cc1cccc(C)c1NC(=O)C(=O)NCC1CCCN1S(=O)(=O)c1cccs1 (stereo unspecified)	–	–	–	–	–	–
CCOc1ccccc1C(=O)NCC(=O)NCCSc1ccc(Br)cc1	–	–	–	–	·	28
CC(=O)NC(c1cccc([N+](=O)[O-])c1)c1ccc2cccnc2c1O (stereo unspecified)	–	–	–	–	·	–
O=Cc1ccc(N2N=C(c3ccccc3)CC2c2ccccc2)cc1 (stereo unspecified)	–	–	–	–	30	–
CCC(=O)N(Cc1c(C)nn(-c2ccccc2)c1Cl)c1ccc(Cl)cc1	–	–	–	–	–	24
CCOc1ccc(N=Nc2ccc(O)c3ncccc23)cc1	–	–	–	–	·	–
O=S(c1cc(Cl)cc(Cl)c1O)c1cc(Cl)cc(Cl)c1O	·	–	·	·	·	·
O=C(COC(=O)CSc1ccc(F)cc1)NNC(=O)c1ccc([N+](=O)[O-])cc1	–	–	–	–	–	–
O=C(NCc1cccc(F)c1)c1cccc2c1C(=O)c1ccc(N3CCC(Cc4ccccc4)CC3)cc1S2(=O)=O	–	39	–	–	–	–
NNC(=S)NC1CCCCCCCCCCC1	–	–	–	–	–	55
COc1cc(-c2nc(-c3ccccc3)c(-c3cccs3)[nH]2)cc(OC)c1OC	–	–	–	–	–	–
COc1ccccc1NC(=O)CCCCCN1C(=O)c2cccc([N+](=O)[O-])c2C1=O	–	–	–	–	–	–
COc1ccc(/C=C/C(=O)Nc2cc(C(F)(F)F)ccc2Cl)cc1OC	–	–	–	–	–	–

Bioassay records as filed in PubChem BioAssay.
